Calls of active or inactive are those of the source. Rule for the calls: active = hit-call score of the fitted dose curve at least 0.9, where 1 is the maximum; inactive = score below 0.9.
target: Transcriptional activator Myb (Homo sapiens) (UniProt P10242); test: ATG_Myb_CIS: Attagene CIS-FACTORIAL HepG2 Assay for human Myeloblastosis (Myb) Proto-Oncogene Transcription Factor (AID 2282986); details: HepG2 Attagene CIS-FACTORIAL Myb reporter transcription; actives raise or lower the signal
Protocol: ATG_CIS is a cell-based, multiplexed-readout assay that uses HepG2, a human liver cell line, with measurements taken at 24 hours after chemical dosing in a 24-well plate.ATG_Myb_CIS is one of 52 assay component(s) measured or calculated from the ATG_CIS assay. It is designed to make measurements of mRNA induction, a form of inducible reporter, as detected with fluorescence intensity signals by Reverse transcription polymerase chain reaction (RT-PCR) and Capillary electrophoresis technology.Data from the assay component ATG_Myb_CIS was analyzed into 1 assay endpoint. This assay endpoint, ATG_Myb_CIS, was analyzed with bidirectional fitting relative to DMSO as the negative control and baseline of activity. Using a type of inducible reporter, measures of mRNA for gain or loss-of-signal activity can be used to understand the reporter gene at the transcription factor-level as they relate to the gene MYB. Furthermore, this assay endpoint can be referred to as a primary readout, because this assay has produced multiple assay endpoints where this one serves a reporter gene function. To generalize the intended target to other relatable targets, this assay endpoint is annotated to the dna binding intended target family, where the subfamily is MYB proteins.
Human liver HepG2 cells are transiently transfected with multiple reporter transcription units (MRTUs) in 6-well plates using FuGene 6 reagent (Roche; 3 ml FuGene/1 mg DNA). The MRTU constructs are regulated by a cis-regulating element (promoter). […] A major difference between the CIS and TRANS system is that in CIS activities of endogenous TFs are measured, whereas the TRANS assay evaluates changes in activities of exogenous, chimeric NR-Gal4 proteins. […] At the end of 24 hour incubation, total RNA was isolated using TriZol reagent (Invitrogen). The isolated RNA is then reverse-transcribed using oligo(dT) primer and Mo-MLV reverse transcriptase (Invitrogen) with DNAse I (Ambion) treatment for 30 min. The one-tenth of the produced cDNA was amplified by PCR using Taq DNA polymerase (Invitrogen) and two reporter sequence-specific primers. The PCR products were fluorescently labeled by primer extension with 6-arboxyfluorescein (6-FAM) 5'-labeled reporter sequence-specific primer (2 min at 95 C, 20 s at 68 C and 10 min at 72 C) and these products were digested with 5U of HpaI (New England Biolabs) for 2h at 37 C. The fragments were purified using Qiaquick PCR columns (Qiagen), analyzed on an ABI 3130xL genetic analyzer (Applied Biosystems) with peak positions identified by using a set of X-rhodamine (ROX)-labeled MapMarker1000 molecular weight standards (BioVentures). The raw capillary electrophoresis data was processed using Attagraph software (Attagene).

Chain of Transcriptional activator Myb (Homo sapiens) (P10242 whole entry, looked up): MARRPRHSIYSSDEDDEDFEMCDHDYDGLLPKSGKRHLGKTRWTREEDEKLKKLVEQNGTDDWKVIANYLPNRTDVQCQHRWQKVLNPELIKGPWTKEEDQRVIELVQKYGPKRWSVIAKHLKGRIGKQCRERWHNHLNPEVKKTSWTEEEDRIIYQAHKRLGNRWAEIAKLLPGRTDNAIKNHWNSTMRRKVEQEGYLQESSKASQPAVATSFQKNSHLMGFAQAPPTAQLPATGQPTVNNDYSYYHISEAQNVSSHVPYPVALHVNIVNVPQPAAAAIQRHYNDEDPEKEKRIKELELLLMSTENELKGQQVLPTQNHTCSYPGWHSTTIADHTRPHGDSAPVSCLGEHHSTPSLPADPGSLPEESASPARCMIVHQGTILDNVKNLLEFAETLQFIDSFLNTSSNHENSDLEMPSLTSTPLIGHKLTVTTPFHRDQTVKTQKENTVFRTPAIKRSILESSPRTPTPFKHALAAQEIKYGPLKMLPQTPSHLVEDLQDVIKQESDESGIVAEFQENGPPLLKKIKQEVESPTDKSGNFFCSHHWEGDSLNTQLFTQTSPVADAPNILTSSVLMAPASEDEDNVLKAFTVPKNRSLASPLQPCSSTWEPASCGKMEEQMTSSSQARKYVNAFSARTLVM

Structure (SMILES)	outcome
N#Cc1cc(Br)c(O)c(Br)c1	inactive
CCNc1nc(Cl)nc(NC(C)C)n1	inactive
COC(=O)N(OC)c1ccccc1COc1ccn(-c2ccc(Cl)cc2)n1	inactive
CCOC(=O)CC(SP(=S)(OC)OC)C(=O)OCC (stereo not given)	inactive
COc1ccc(C(c2ccc(OC)cc2)C(Cl)(Cl)Cl)cc1	inactive
COP(=S)(OC)Oc1nc(Cl)c(Cl)cc1Cl	inactive
CCOP(=S)(OCC)SCn1c(=O)oc2cc(Cl)ccc21	inactive
CCCCNC(=O)OCC#CI	inactive
CCOc1cc(Oc2ccc(C(F)(F)F)cc2Cl)ccc1[N+](=O)[O-]	inactive
O=C(O)c1nc(Cl)ccc1Cl	inactive
Fc1ccc(Oc2ccnc3cc(Cl)cc(Cl)c23)cc1	inactive
CC1COC(Cn2cncn2)(c2ccc(Oc3ccc(Cl)cc3)cc2Cl)O1 (stereo not given)	inactive
CC(C)C1(C)N=C(c2nc3ccccc3cc2C(=O)O)NC1=O (stereo not given)	inactive
CON(C)C(=O)Nc1ccc(Cl)c(Cl)c1	inactive
Cc1c(F)c(F)c(COC(=O)C2C(/C=C(\Cl)C(F)(F)F)C2(C)C)c(F)c1F (stereo not given)	inactive
Oc1ccccc1-c1ccccc1	inactive
CNC(=O)ON=CC(C)(C)SC	inactive
CN(C)C(=S)SSC(=S)N(C)C	inactive
C=CCC1=C(C)C(OC(=O)C2C(C=C(C)C)C2(C)C)CC1=O (stereo not given)	inactive
Cc1ccc(-c2c(Cl)nc(C#N)n2S(=O)(=O)N(C)C)cc1	inactive

Structure (SMILES)	outcome
OC(c1ccc(Cl)cc1)(c1cncnc1)c1ccccc1Cl (stereo not given)	inactive
C=CCC1=C(C)[C@@H](OC(=O)[C@@H]2[C@@H](C=C(C)C)C2(C)C)CC1=O	inactive
COC(=O)c1ccccc1C(=O)OC	inactive
CCCC1COC(Cn2cncn2)(c2ccc(Cl)cc2Cl)O1 (stereo not given)	inactive
COc1nc(C)nc(NC(=O)NS(=O)(=O)c2ccccc2Cl)n1	inactive
C=CC1(C)OC(=O)N(c2cc(Cl)cc(Cl)c2)C1=O (stereo not given)	inactive
CS/C(C)=N/OC(=O)N(C)SN(C)C(=O)O/N=C(\C)SC	inactive
O=C(Nc1ccccc1)Nc1ccnc(Cl)c1	inactive
COc1nc(NC(C)C)nc(NC(C)C)n1	inactive
O=C(O)COc1nc(Cl)c(Cl)cc1Cl	inactive
CCNc1nc(Cl)nc(NCC)n1	inactive
COP(N)(=O)SC (stereo not given)	inactive
CCCCC(CC)COC(=O)c1ccccc1C(=O)OCC(CC)CCCC (stereo not given)	inactive
CNC(=S)S	inactive
CCCCOC(=O)c1ccccc1C(=O)OCCCC	inactive
CO/C=C(/C(=O)OC)c1ccccc1Oc1cc(Oc2ccccc2C#N)ncn1	inactive
COC(=O)C(C)Oc1ccc(Oc2ccc(Cl)cc2Cl)cc1 (stereo not given)	inactive
C#CCOS(=O)OC1CCCCC1Oc1ccc(C(C)(C)C)cc1 (stereo not given)	inactive
CC(C)(C)c1ccc(CSc2cnn(C(C)(C)C)c(=O)c2Cl)cc1	inactive
CC(C)Oc1cc(-n2nc(C(C)(C)C)oc2=O)c(Cl)cc1Cl	inactive

From PubChem BioAssay (EPA / NIEHS)
